# Laboratory results as given in PubChem BioAssay (NCATS).
# Records with an inconclusive call do not appear. Calls of active or inactive are those of the source. The call rests on the fitted dose curve; in most records, active means well fitted cell-killing curve with a large enough effect; inconclusive means small, poorly fitted or top-dose-only effect; inactive means flat fitted curve, though single readings scatter.
# Assay: qHTS of pediatric cancer cell lines to identify multiple opportunities for drug repurposing: Primary screen for TC32 cells (AID 1347089); further: nearly all actives have a fitted effect of over 60% in size
# Conditions: TC32 Ewing sarcoma viability, CellTiter-Glo luminescence, 48 h; series mostly up to 45.8 µM
# From the text: Drug repurposing or repositioning has been offered as a strategy for drug development in oncology programs. This approach has special potential for childhood cancers and other rare or orphan diseases, where the expected return on new drug development has been a disincentive to pharmaceuticals.
# In this project we exploit the poly-pharmacology of drugs to discover new indications via phenotypic screening of a panel of 19 well-characterized cell lines derived from solid tumors seen in children and adolescents. The goal is to identify approved drugs with previously unrecognized anticancer properties that has the potential to reveal new mechanisms and biological processes involved in carcinogenesis or drug resistance. We employed a titration-based paradigm (quantitative high-throughput screening or qHTS), where all compounds were tested at multiple concentrations for their effect on cell viability. Concentration-response curves (CRCs) were derived directly from the primary screen, and both potency and efficacy values were used to identify compounds with robust bioactivity profiles. We screened the NIH Chemical Genomics Center (NCGC) Pharmaceutical Collection (NPC) and Mechanism Interrogation Plate (MIPE) small molecule collections of approved and investigational compounds against these cell lines; and measured metabolically active cells after 48 hours of compound treatment as a proxy for cell viability.
# Assay Submitter: Nathalia J. Martinez, National Center for Advancing Translational Sciences, National Institutes of Health, Rockville, MD, USA; email: natalia.martinez@nih.gov
# [1] Shen, M et al. Quantitative high-throughput phenotypic screening of pediatric cancer cell lines identifies multiple opportunities for drug repurposing. Oncotarget 2017 Dec 19;9(4):4758-4772. PMID 29435139.
# The cells were obtained from University of North Carolina (UNC), Pediatric Preclinical Testing Program (PPT), and Coriell Institute (CI).
# qHTS cell viability assay:
# Cells were assayed in growth media at a density of 500-1,000 cells/well. Five microliters of cells were dispensed into 1,536-well, white, solid-bottom, TC-treated plates (Greiner Bio One) using a multidrop dispenser and incubated at 37 degrees C, 5% CO2, under a humidified atmosphere for 5 hours. Twenty-three nanoliters of compounds and controls (neutral control DMSO or positive control bortezomib at final concentration of 2.3 uM) were subsequently transferred by Kalypsys pintool. For primary screens, the MIPE collection was tested at 11-point dilutions (final concentrations range from 0.78 nM to 46 µM) and the NPC collection at 8-point dilutions (final concentrations range from 0.59 nM to 46 µM). Compounds tested in follow-up screens were assayed at 11-point dilutions. Cells were incubated for 48 hours, followed by addition of 3 uL of CellTiter-Glo (Promega). After a 15min incubation at room temperature, samples were analyzed for luminescence intensity using a ViewLux High-throughput CCD imager equipped with clear filters.
# Potency means the concentration at half of the fitted maximal effect.
row,SMILES,Potency
1,O=C(C=Cc1c(C(=O)O)[nH]c2cc(Cl)cc(Cl)c12)Nc1ccccc1,inactive
2,CCN(CC)CCNC(=O)c1ccc2nc(-c3ccccc3)c(-c3ccc(CN4CCC(n5c(=O)[nH]c6ccccc65)CC4)cc3)nc2c1,18.6 µM (active)
3,CNC(=O)c1c(F)cccc1Nc1nc(Nc2cc3c(cc2OC)CCN3C(=O)CN(C)C)nc2[nH]ccc12,5.87 µM (active)
4,CC[C@H]1CN2CCc3cc(OC)c(OC)cc3[C@H]2C[C@@H]1C[C@@H]1NCCc2cc(OC)c(OC)cc21,1.17 µM (active)
5,O=C(O)Cn1nnc(-c2cc(N3CCC(Oc4cc(F)ccc4Br)CC3)no2)n1,inactive
6,Cc1cc(Nc2cc(N3CCN(C)CC3)nc(Sc3ccc(NC(=O)C4CC4)cc3)n2)n[nH]1,0.93 µM (active)
7,O=c1[nH]c(=O)n(C2CCCO2)cc1F (stereo not given),inactive
8,Cc1cc(Nc2nc(N[C@@H](C)c3ccc(F)cc3)c(C#N)cc2F)n[nH]1,2.62 µM (active)
9,CC(=O)Nc1sc2c(c1-c1nc3ccccc3s1)CNC2,inactive
10,COc1ccc(CC2SC(=O)NC2=O)cc1C(=O)NCc1ccc(C(F)(F)F)cc1 (stereo not given),inactive
11,CCOC(=O)C1=C(C)NC2=C(C(=O)CC(C)(C)C2)C1c1ccc(-c2ccccc2)cc1 (stereo not given),inactive
12,Nc1nc(-c2nn(Cc3ccccc3F)c3ncccc23)nc(N)c1N1CCOCC1,inactive
13,O=C1CCC[C@@H]2[C@H]3CCC[N+]4([O-])CCC[C@@H](CN12)[C@@H]34 (stereo not given in full),inactive
14,Nc1nc(NCCNc2ncc(-n3ccnc3)c(-c3ccc(Cl)cc3Cl)n2)ccc1[N+](=O)[O-],inactive
15,CCNC(=O)Nc1ccc2ncc(Nc3ccc(C)cc3)nc2n1,1.86 µM (active)
16,CN1c2cc(O)c(N=NC(N)=O)cc2CC1S(=O)(=O)O (stereo not given),inactive
17,CC(=O)Nc1nc(C)c(-c2ccc(Cl)c(S(=O)(=O)NCCO)c2)s1,4.15 µM (active)
18,CCS(=O)(=O)c1cccc(-c2cc(C(=O)NC3CCN(C)CC3)c(C)c3[nH]c4ncc(C)cc4c23)c1,0.415 µM (active)
19,Cc1c(C)n(Cc2ccc(-c3ccccc3C(=O)O)cc2)c2ccc(C(=O)N[C@@H](C)c3ccc([N+](=O)[O-])cc3)cc12,inactive
20,CN(C)CC(C)(C)CNc1nn2c(-c3ccccc3)nnc2cc1C1CCC1,18.6 µM (active)

row,SMILES,Potency
1,Nc1cc(C(F)(F)F)c(-c2cc(N3CCOCC3)nc(N3CCOCC3)n2)cn1,2.62 µM (active)
2,CC(C)c1ccc(Cn2ccc3c4c(N)nc(NC5CC5)nc4ccc32)cc1,4.15 µM (active)
3,COCCn1c2c([n+](Cc3cnccn3)c1C)C(=O)c1ccccc1C2=O,0.0658 µM (active)
4,CC(C)c1cnn2c(NCc3ccccc3)cc(N[C@@H](CO)[C@H](O)CO)nc12,1.47 µM (active)
5,Cc1nc(N)ncc1-c1nc(N2CCOCC2)c2sc(C(C)(C)O)cc2n1,2.34 µM (active)
6,c1ccc2c(CCNc3ccc(Nc4ccncc4)cc3)c[nH]c2c1,20.8 µM (active)
7,CC(C)c1nn(-c2c(Cl)cccc2Cl)c2nc(Cc3ccc(OCCO)cc3)[nH]c(=O)c12,0.131 µM (active)
8,COc1cccc(Nc2c(C(N)=O)cnc3c(C)cc(S(=O)(=O)c4cccc(C(=O)N(C)C)c4)cc23)c1,inactive
9,CCCNC(=O)Nc1ccc(Oc2ncnc3cc(OC)c(OC)cc23)cc1Cl,inactive
10,COc1ccc(C=Cc2cc(OC)c(OC)c(OC)c2)cc1O,0.0004 µM (active)
11,Nc1ccc(S(=O)(=O)Nc2ncccn2)cc1,inactive
12,COc1cc(C(C)C)c2c(c1)S(=O)(=O)N(COc1cc(=O)n3cccc(OCCN4CCCCC4)c3n1)C2=O,inactive
13,O=c1[nH]nc(Sc2ncc([N+](=O)[O-])s2)n1-c1ccc2c(c1)OCCO2,inactive
14,Nc1ccccc1NC(=O)c1ccc(CNC(=O)OCc2cccnc2)cc1,8.29 µM (active)
15,CC(=O)SC[C@@H](C)C(=O)N1CCC[C@H]1C(=O)N[C@@H](Cc1ccccc1)C(=O)O,inactive
16,CCn1nnc2c(N3CCOCC3)nc(-c3ccc(NC(=O)Nc4ccc(C(=O)N5CCN(C)CC5)cc4)cc3)nc21,0.0294 µM (active)
17,CC(C)c1cc(-c2n[nH]c(=O)n2-c2ccc3c(ccn3C)c2)c(O)cc1O,0.131 µM (active)
18,O=C(C=Cc1cccnc1)NCCCCC1CCN(C(=O)c2ccccc2)CC1,0.0047 µM (active)
19,CN1CCN(Cc2ccc(NC(=O)Nc3ccc(Oc4cc(NC(=O)C5CC5)ncn4)cc3)cc2C(F)(F)F)CC1,0.294 µM (active)
20,CNC(=O)c1ccc(N2C(=S)N(c3cnc(C#N)c(C(F)(F)F)c3)C(=O)C23CCC3)cc1F,inactive
